We go through two compounds from ChEMBL document CHEMBL1961873, “Compounds: GSK PKIS; Assays: Nanosyn kinase panel” (2012).

For assay [1], the target named is T1, Mitogen-activated protein kinase 12 (Homo sapiens) (UniProt P53778).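 Note: values are averaged p38gamma kinase inhibition readings, compounds tested at 1 µM.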
T1 sequence (whole entry): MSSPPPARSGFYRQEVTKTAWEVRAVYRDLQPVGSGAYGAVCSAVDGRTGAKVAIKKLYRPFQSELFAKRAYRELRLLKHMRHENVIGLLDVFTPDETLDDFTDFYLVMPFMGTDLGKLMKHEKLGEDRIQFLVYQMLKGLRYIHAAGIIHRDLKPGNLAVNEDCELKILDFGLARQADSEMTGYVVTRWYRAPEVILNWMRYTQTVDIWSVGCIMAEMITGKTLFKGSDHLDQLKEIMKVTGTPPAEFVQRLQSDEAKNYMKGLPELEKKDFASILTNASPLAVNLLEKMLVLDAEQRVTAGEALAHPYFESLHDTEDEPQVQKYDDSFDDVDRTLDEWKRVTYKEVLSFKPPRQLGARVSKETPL
To be noted: at 1 µM.

Assay [2] deals with SRSF protein kinase 1 (Homo sapiens) (UniProt Q96SB4). To be noted: at 0.1 µM.
Sequence of SRSF protein kinase 1 (Homo sapiens) (Q96SB4 whole entry): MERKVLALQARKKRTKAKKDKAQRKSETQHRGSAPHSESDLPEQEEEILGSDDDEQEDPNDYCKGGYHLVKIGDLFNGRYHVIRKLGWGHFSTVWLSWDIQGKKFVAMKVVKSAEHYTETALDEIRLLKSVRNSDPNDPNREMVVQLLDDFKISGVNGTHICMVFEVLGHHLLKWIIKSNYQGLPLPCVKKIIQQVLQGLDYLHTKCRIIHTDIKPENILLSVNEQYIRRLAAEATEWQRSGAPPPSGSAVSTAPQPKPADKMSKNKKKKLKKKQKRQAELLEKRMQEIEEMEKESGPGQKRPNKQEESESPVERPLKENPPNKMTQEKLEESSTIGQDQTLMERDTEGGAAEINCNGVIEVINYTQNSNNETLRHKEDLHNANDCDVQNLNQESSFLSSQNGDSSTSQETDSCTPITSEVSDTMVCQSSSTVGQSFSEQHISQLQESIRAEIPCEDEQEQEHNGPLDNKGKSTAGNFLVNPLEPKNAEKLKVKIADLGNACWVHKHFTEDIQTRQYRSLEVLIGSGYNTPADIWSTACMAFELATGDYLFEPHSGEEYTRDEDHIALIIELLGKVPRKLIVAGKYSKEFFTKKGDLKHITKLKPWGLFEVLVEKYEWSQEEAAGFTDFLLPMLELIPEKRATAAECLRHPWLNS
The target is the same in assay [3]. The following applies: at 1 µM.
In assay [4] the target is Phosphatidylinositol 4,5-bisphosphate 3-kinase catalytic subunit alpha isoform (Homo sapiens) (UniProt P42336). To be noted: at 0.1 µM.
Sequence of Phosphatidylinositol 4,5-bisphosphate 3-kinase catalytic subunit alpha isoform (Homo sapiens) (P42336 whole entry, canonical isoform): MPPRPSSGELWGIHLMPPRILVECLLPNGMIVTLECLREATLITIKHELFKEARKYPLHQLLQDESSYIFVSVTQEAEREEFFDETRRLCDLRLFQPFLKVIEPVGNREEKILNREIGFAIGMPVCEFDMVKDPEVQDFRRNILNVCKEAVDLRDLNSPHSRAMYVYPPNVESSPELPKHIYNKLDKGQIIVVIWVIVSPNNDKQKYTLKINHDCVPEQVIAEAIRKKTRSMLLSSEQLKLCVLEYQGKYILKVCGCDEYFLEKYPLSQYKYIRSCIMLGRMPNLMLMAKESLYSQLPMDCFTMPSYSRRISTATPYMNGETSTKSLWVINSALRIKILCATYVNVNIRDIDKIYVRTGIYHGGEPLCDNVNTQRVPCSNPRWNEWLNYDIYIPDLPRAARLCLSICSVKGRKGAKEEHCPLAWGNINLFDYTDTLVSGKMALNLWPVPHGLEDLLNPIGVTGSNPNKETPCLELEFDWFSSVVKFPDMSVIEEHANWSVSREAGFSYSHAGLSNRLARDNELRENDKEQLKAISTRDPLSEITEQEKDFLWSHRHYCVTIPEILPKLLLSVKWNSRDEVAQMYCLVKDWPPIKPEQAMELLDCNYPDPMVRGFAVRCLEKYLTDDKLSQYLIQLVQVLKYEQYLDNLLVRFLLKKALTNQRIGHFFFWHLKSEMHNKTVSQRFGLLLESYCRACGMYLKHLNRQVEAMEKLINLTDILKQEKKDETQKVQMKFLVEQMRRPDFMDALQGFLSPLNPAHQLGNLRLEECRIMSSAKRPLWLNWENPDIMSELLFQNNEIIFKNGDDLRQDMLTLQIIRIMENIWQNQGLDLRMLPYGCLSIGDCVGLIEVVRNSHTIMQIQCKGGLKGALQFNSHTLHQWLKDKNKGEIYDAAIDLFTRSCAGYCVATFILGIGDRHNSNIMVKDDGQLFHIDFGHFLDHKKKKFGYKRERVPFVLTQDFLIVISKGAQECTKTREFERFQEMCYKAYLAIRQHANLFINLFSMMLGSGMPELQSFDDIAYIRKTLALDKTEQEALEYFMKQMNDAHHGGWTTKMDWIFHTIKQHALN
For assay [5] the target is unchanged. The following applies: at 1 µM.
Assay [6] addresses T2, Phosphatidylinositol 4,5-bisphosphate 3-kinase catalytic subunit delta isoform (Homo sapiens) (UniProt O00329).
T2 sequence (whole entry): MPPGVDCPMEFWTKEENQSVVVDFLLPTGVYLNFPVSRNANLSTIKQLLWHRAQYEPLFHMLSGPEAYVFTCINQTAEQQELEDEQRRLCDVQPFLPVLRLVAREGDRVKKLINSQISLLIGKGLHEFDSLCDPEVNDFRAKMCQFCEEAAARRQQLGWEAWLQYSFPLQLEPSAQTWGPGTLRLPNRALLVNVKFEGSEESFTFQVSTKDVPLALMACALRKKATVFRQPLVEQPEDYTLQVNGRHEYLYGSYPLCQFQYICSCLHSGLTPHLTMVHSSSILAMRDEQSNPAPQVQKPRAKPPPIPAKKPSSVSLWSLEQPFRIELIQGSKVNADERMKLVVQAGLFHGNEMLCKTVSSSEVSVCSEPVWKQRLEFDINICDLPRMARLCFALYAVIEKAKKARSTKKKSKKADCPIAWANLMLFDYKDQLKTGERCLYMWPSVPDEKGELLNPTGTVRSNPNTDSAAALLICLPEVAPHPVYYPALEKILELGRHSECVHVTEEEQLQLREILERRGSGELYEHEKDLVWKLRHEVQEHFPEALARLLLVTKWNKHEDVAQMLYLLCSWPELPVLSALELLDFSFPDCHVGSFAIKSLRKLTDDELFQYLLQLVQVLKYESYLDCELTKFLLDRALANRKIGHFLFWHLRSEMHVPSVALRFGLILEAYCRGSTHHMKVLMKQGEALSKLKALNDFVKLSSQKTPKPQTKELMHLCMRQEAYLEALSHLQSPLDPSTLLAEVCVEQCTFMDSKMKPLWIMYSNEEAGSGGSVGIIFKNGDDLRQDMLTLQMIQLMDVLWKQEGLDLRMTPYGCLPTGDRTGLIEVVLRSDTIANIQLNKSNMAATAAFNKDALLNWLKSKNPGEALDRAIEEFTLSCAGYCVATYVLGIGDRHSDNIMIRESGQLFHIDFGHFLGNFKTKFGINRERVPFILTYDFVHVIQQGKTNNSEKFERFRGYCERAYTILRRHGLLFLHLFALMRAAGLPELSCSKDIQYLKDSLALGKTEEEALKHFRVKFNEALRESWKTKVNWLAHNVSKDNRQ
The following applies: at 0.1 µM.

Assay [7] deals with T2, Phosphatidylinositol 4,5-bisphosphate 3-kinase catalytic subunit delta isoform (Homo sapiens). To be noted: at 1 µM.
For assay [8], the target named is Phosphatidylinositol 4-kinase beta (Homo sapiens) (UniProt Q9UBF8). The following applies: at 0.1 µM.
Sequence of Phosphatidylinositol 4-kinase beta (Homo sapiens) (Q9UBF8 2-816 limits assumed): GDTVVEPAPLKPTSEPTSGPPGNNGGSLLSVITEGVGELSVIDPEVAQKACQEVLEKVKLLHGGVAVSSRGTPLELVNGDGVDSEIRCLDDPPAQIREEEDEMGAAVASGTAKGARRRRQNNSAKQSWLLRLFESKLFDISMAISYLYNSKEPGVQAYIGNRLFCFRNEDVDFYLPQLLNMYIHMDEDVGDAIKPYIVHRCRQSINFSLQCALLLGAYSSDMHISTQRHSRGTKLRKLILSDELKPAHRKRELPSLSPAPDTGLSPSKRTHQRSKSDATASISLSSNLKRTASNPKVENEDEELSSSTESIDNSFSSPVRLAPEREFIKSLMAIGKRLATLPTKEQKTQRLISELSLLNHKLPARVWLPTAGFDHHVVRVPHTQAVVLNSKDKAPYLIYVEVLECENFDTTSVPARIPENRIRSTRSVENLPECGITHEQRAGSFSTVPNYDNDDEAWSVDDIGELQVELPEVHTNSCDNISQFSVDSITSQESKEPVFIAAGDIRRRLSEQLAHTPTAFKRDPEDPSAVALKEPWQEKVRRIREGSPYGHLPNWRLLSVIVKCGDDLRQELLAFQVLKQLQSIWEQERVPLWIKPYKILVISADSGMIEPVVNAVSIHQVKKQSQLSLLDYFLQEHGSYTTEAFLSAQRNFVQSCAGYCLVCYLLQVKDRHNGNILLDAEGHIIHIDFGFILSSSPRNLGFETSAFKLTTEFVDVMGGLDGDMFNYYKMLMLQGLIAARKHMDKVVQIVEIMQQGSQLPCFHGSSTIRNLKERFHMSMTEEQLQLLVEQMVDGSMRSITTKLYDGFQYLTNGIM
Assay [9] shares this target. The following applies: at 1 µM.
The target in assay [10] is Sphingosine kinase 1 (Homo sapiens) (UniProt Q9NYA1). To be noted: at 0.1 µM.
Sequence of Sphingosine kinase 1 (Homo sapiens) (Q9NYA1 whole entry): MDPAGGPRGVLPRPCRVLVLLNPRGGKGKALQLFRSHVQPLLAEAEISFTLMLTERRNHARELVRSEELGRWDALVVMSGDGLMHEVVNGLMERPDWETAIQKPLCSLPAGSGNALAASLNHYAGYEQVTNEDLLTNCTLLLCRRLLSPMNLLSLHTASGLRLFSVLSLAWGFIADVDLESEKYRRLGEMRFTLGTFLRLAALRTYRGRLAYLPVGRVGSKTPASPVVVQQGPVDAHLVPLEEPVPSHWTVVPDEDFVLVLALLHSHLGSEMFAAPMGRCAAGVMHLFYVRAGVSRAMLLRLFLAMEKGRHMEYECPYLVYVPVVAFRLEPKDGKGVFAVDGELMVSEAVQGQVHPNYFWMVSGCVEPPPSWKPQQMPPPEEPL
The target is the same in assay [11]. To be noted: at 1 µM.
In assay [12] the target is T3, Sphingosine kinase 2 (Homo sapiens) (UniProt Q9NRA0).
T3 sequence (whole entry): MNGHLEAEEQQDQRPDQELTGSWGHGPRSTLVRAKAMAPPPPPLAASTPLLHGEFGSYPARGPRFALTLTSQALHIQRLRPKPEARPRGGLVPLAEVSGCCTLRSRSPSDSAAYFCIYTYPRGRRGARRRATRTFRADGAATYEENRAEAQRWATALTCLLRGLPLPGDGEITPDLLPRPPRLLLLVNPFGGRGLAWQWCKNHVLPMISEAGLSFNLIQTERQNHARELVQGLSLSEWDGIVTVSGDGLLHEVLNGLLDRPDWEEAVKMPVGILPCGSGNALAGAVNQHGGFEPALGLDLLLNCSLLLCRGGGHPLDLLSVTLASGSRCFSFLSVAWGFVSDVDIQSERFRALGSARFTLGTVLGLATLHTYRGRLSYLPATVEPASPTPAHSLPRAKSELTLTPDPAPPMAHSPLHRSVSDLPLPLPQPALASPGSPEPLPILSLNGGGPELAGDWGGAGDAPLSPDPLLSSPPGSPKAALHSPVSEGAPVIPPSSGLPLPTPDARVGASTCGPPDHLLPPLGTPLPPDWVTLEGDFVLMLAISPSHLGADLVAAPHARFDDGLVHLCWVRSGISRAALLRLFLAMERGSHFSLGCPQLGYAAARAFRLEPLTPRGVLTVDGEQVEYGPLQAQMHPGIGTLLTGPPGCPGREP
To be noted: at 0.1 µM.

Assay [13] addresses T3, Sphingosine kinase 2 (Homo sapiens). To be noted: at 1 µM.
The target in assay [14] is Casein kinase II subunit alpha (Homo sapiens) (UniProt P68400). The following applies: at 0.1 µM.
Sequence of Casein kinase II subunit alpha (Homo sapiens) (P68400 whole entry, looked up): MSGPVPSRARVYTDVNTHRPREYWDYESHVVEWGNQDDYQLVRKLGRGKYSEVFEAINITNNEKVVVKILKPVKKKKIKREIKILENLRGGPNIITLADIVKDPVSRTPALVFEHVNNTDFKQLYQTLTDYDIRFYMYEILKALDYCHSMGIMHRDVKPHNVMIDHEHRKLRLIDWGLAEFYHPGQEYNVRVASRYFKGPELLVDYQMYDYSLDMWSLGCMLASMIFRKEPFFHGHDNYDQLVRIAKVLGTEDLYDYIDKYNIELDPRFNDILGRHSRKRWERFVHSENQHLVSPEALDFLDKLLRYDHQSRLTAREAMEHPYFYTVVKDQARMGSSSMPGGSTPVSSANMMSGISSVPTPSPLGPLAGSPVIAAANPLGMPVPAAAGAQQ
The target is the same in assay [15]. The following applies: at 1 µM.
For assay [16], the target named is T4, Inhibitor of nuclear factor kappa-B kinase subunit alpha (Homo sapiens) (UniProt O15111).
T4 sequence (whole entry): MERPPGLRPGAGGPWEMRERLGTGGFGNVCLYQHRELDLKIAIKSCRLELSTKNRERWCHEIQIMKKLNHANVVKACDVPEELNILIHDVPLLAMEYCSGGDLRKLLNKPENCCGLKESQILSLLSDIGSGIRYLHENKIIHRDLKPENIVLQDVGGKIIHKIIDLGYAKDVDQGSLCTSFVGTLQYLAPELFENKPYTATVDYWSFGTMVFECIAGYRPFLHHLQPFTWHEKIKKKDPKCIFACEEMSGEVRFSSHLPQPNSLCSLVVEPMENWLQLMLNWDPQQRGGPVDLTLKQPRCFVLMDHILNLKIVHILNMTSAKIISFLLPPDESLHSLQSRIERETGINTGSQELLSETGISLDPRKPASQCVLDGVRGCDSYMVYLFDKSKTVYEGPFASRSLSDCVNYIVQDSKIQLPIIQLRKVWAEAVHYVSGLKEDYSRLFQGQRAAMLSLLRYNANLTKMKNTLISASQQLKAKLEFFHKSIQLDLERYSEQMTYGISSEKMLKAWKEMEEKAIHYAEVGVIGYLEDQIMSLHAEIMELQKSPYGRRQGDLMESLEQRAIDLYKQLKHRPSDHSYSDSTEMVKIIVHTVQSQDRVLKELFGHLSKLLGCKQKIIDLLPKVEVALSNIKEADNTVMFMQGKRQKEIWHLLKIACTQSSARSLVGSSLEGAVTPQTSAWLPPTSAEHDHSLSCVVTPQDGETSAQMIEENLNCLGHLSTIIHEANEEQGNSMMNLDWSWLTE
To be noted: at 0.1 µM.

Assay [17] concerns the target T4, Inhibitor of nuclear factor kappa-B kinase subunit alpha (Homo sapiens). The following applies: at 1 µM.
Assay [18] deals with T5, Inhibitor of nuclear factor kappa-B kinase subunit beta (Homo sapiens) (UniProt O14920).
T5 sequence (whole entry): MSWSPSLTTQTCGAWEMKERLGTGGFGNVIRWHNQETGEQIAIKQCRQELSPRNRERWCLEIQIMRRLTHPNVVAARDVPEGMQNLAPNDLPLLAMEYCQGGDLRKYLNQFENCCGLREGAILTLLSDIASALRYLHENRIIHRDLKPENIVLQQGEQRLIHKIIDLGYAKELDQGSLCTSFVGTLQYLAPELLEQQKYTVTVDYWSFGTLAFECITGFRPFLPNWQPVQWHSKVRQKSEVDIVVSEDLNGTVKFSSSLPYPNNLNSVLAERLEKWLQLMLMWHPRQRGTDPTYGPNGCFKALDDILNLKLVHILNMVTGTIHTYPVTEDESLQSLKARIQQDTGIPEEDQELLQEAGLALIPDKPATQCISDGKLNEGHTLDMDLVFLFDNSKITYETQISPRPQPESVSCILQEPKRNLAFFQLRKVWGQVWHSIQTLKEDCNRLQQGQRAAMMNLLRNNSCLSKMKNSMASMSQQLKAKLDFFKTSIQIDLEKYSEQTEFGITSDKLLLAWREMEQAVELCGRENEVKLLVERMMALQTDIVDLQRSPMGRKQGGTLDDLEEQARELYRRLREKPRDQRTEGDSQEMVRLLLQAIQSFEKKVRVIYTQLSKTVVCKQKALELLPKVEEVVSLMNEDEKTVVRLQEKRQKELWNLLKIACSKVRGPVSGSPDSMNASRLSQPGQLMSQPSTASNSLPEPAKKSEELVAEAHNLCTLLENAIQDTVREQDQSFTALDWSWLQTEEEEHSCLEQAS
To be noted: at 0.1 µM.

Assay [19] concerns the target T5, Inhibitor of nuclear factor kappa-B kinase subunit beta (Homo sapiens). The following applies: at 1 µM.
The target in assay [20] is T6, Inhibitor of nuclear factor kappa-B kinase subunit epsilon (Homo sapiens) (UniProt Q14164).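 Note: mean inhibition of IKKε reported, from the GSK PKIS dataset.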
T6 sequence (whole entry): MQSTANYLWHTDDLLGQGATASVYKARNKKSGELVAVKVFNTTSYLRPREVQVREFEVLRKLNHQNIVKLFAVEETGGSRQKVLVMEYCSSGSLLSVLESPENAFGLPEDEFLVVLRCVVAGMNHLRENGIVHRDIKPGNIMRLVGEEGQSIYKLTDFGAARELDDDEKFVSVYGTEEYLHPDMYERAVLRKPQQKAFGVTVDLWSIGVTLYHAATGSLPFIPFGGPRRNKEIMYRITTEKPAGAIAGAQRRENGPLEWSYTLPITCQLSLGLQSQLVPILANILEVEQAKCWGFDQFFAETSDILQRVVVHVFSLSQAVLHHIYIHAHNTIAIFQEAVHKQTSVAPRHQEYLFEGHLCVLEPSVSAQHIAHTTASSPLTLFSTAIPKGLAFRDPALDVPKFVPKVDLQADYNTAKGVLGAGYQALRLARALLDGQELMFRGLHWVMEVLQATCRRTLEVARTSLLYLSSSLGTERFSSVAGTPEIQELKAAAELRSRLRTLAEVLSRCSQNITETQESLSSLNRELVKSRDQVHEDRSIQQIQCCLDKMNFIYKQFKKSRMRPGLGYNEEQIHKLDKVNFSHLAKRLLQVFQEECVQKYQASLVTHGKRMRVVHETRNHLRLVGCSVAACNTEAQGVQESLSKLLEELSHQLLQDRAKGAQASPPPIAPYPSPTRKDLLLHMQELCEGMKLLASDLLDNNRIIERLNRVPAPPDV
The following applies: at 0.1 µM.

The inhibition is the drop in the measured response relative to a control, in per cent. Take `NS(=O)(=O)c1ccc(N/N=C2\C(=O)Nc3cccc(CCc4ccncc4)c32)cc1`: the inhibition was 0.75% in [1]; -0.62% in assay [2]; -1% in [3]; 0.59% in assay [4]; 1.55% in [5]; 0.97% in assay [6]. The inhibition in assay [7] came out at 3.61%; in assay [8] it was 2.1%; in [9] it was 1.01%; in [10], 1.36%; in assay [11], 3.16%; in assay [12] it was 0%. Further, the inhibition in [13] was -4.51%; in [14], 5.35%; in [15] it was 2.3%; in assay [16], -0.34%; in [17], 1.3%; in assay [18] it was 0.73%. The inhibition in assay [19] is -2.12%; in assay [20] it was -0.26%.

On to `CCCNc1cccc(-n2ncc3c(N/N=C/c4ccncc4)ncnc32)c1`, for which the inhibition in assay [1] was determined as 0.33%; in assay [2], 0.43%; in assay [3], 3.51%; in [4] it was 1.36%; in [5], 3.81%; in [6] it was 3.31%. The inhibition is 14.7% in assay [7]; 5.69% in [8]; 4.32% in assay [9]; 0.21% in assay [10]; -3.91% in assay [11]; -0.44% in assay [12]. Besides, the inhibition in assay [13] was determined as 1.31%; in assay [14], 1.7%; in assay [15] it was 14.1%; in assay [16], 5.25%; in assay [17], 0.68%; in [18], 0.62%. Moreover, the inhibition in assay [19] turned out to be 3.19%; in [20], 5.27%.
